# Screening results as filed in PubChem BioAssay.
# Most compounds without a hit are left out; they make up all but 4.3% or so of the library.
# SMARCA2 activ: activators of SMARCA2 function. AID 652017. MG213 cells, MMTV-luciferase reporter, dexamethasone, overnight. 370,000 compounds, 1% hits. activation, % at 9.1 µM; in the data active = activation above about 7.8%;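 also: 0% = vehicle wells and 100% = reference activator wells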
# Wnt act: activates Wnt/beta-catenin signaling in a reporter cell assay; activation, % at 9.35 µM; activator, plate reader; 300,000 compounds, 1.2% hits; AID 743398; in the data active = activation above about 30%, passing the limit was not always enough;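 also: 0% = neutral control wells and 100% = positive control wells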
# FGF22 binding: binders of recombinant human FGF22 by thermal shift; Q9HCT0; SYPRO orange fluorescence; percent of sucrose octasulfate shift, DMSO zero; activity (Tm shift, normalised), % at 9.99 µM; 340,000 compounds, 1.5% hits;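 active = mean Tm shift, scaled 0 neutral to 100 positive control, at about 1.3% or above, every replicate too, limit read from the data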
# esBAF inh: SWI/SNF esBAF complex inhibition | mouse ES cells, Bmi1-luciferase knock-in reporter, 24 h; 100% = twice the neutral-well signal | reporter increase, % at 12.5 µM | 350,000 compounds, 2% hits | AID 602393; in the data active = activation above about 40%;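 also: 0% = median of the plate's neutral control wells and 100% = double that signal; a rise in the Bmi1 reporter signal indicates esBAF inhibition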
# AF4-AF9 inh: inhibitors of human MLL-AF4/AF9 interaction; P42568; AlphaScreen, biotin-AF4 peptide binding to FLAG-AF9; inhibition, % at 10 µM; 350,000 compounds, 0.47% hits;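 active = every replicate reaching a set inhibition limit, whatever the replicate mean, cut at about 25% in these data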;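 also: 0% = plate neutral control median and 100% = total signal loss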
# Target sequence (P42568 whole entry, looked up): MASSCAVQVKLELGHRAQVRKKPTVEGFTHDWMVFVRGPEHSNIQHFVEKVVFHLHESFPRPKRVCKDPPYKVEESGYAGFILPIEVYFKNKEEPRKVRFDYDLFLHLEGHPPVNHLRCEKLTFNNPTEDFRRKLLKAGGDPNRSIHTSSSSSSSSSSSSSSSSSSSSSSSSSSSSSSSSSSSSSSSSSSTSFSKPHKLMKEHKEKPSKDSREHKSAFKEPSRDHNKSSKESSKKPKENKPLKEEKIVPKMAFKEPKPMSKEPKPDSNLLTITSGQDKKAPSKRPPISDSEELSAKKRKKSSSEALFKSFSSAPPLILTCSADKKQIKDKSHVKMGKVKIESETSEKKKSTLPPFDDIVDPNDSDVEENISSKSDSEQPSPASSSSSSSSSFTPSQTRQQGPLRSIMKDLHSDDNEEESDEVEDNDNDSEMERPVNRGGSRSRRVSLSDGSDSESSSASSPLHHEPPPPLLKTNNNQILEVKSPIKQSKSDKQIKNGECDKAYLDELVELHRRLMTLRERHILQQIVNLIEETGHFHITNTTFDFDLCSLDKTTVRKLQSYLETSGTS
# MITF TRPM1 HTS: activators of MITF-driven TRPM1 promoter activity in SK-MEL-5 cells; SK-MEL-5 TRPM1-promoter luciferase, 24 h; % of positive control, neutral wells = 0; activation, % at 12.5 µM; 300,000 compounds, 0.75% hits; AID 588334;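 active = mean activation of at least 80% with every replicate also reaching 80%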;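 also: 0% = neutral control wells and 100% = parthenolide positive control wells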
# An asterisk follows results filed as active; ? = inconclusive; . = no result given.
SMILES,SMARCA2 activ,Wnt act,FGF22 binding,esBAF inh,AF4-AF9 inh,MITF TRPM1 HTS
CSc1ccc(-c2nnn(Cc3ccc(C)cc3)n2)cc1,4,.,.,.,.,94*
CCOC(=O)c1ccc(NCc2nc3ccccc3[nH]2)cc1,1,?,0,50*,6,57
Cc1[nH][nH]c(=O)c1/C=N/N1CCOCC1,0,1,43*,-2,-1,-4
C[C@H](NC(=O)C[C@H]1C[C@H]2c3cc(NC(=O)Cc4ccncc4)ccc3O[C@H]2[C@H](CO)O1)c1ccccc1,.,.,0,10,1,.
Cc1cc(=O)oc2cc(OC(C)C(=O)NCC3CCCO3)ccc12 (stereo not drawn),-4,-2,44*,2,-11,-1
Cc1cccc(NC(=O)c2onc3c2CCCC3)c1C,4,.,.,51*,.,86*
Cc1ccc(S(=O)(=O)Nc2cccc3c2O[C@@H](CN(C)Cc2ccc(-c4ccccc4)cc2)[C@@H](C)CN([C@H](C)CO)C3=O)cc1,.,.,0,-2,1,.
CCOC(=O)COn1c(-c2cccc(Cl)c2)nc2ccc([N+](=O)[O-])cc21,4,.,.,.,.,87*
Cc1ccc2nc(-c3ccc(SCC(=O)O)nc3)[nH]c2c1,-4,-2,.,-7,.,-5
O=C(Nc1ncc(Cc2cccc(Cl)c2Cl)s1)C1CCCO1 (stereo not drawn),4,44*,0,85*,-28,133*
COc1ccc2c3c(n(C)c2c1)[C@@H](CO)N(C)CC31CN(C(=O)NC(C)C)C1,.,.,0,.,2,.
C[C@@H]1CN([C@@H](C)CO)C(=O)Cc2cc(NC(=O)CCC(F)(F)F)ccc2O[C@H]1CN(C)Cc1ccncc1,.,.,0,2,-1,.
Cc1cccnc1NC(=O)COc1ccc2c(c1)CCC2,2,17,0,57*,0,100*
CC(C)NC(=O)N(C)C[C@@H]1Oc2cc(C#Cc3ccc(F)cc3)ccc2S(=O)(=O)N([C@H](C)CO)C[C@@H]1C,.,.,0,1,0,.
O=C(C[C@@H]1C[C@H]2c3cc(NC(=O)c4ccc5c(c4)OCO5)ccc3O[C@H]2[C@H](CO)O1)NCCc1ccccc1,.,.,0,7,-7,.
NC(=O)c1ccccc1OCC(=O)Nc1ccc(Cl)c(Cl)c1,3,40*,0,.,2,64
O=C(/C=C\c1ccco1)Oc1cccc2cccnc12,0,40*,0,.,4,-12
Clc1ccc2c(c1)[C@H]1OCC[C@H]1[C@@H](c1ccco1)N2,1,13,0,48*,2,48
COc1ccc(/C=C(\C#N)c2nc3ccccc3[nH]2)cc1O,7,11,0,25,-2,.
Cc1ccc(/C=C/C(=O)Nc2ccc([N+](=O)[O-])cc2)o1,4,10,0,64*,-39,56
CCc1ccc(CNc2ccc3c(c2)ncn3C(C)(C)C)cc1,-1,29,-1,51*,15,35
O=C(c1cnsn1)N1CCC(CO)(Cc2cccc(F)c2)CC1,2,50*,0,70*,4,114*
Brc1ccc(-c2nnc(-c3cccnc3)o2)cc1,1,?,0,.,.,?
COc1ccc(NC(=O)Cc2ccccc2F)cc1S(=O)(=O)N1CCCCC1,0,4,0,45*,1,2
C[C@@H]1CN([C@@H](C)CO)C(=O)c2cc(NS(=O)(=O)c3cn(C)cn3)ccc2O[C@@H](C)CCCCO[C@H]1CN(C)CC1CC1,.,.,0,0,-10,.
C[C@H](CO)N1C[C@H](C)[C@H](CN(C)CC2CCCCC2)Oc2c(NS(=O)(=O)c3ccccc3)cccc2C1=O,.,.,0,-9,-1,.
CCc1cccc(N=c2c([N+](=O)[O-])nn(-c3ccc4c(c3)OCCO4)n2O)c1,-5,-1,43*,.,4,1
C=CCNc1nc(-c2ccc([N+](=O)[O-])cc2)cs1,3,18,0,.,12,80
CSc1ccccc1NC(=O)CN1c2ccccc2CC1C (stereo not drawn),-2,0,1,4,51*,-7
